# Assay outcomes as filed in PubChem.
# A selection: hits, their analogues and other compounds. The true share with any hit is near 3.4%.
# TEAD-YAP block – TEAD-YAP interaction inhibition | 640,000 compounds, 1.4% hits | inhibition, % at 9.12 µM | HEK-TIYL cells, TEAD-Gal4/YAP UAS-luciferase luminescence; in the data active = inhibition above about 32%
# GPR151 activ – human GPR151 activation; 650,000 compounds, 1% hits; PathHunter beta-arrestin GPR151 cells, luminescence; AID 1508602; Q8TDV0; activation, % at 11.2 µM; in the data active = activation above about 4.9%
# Target sequence (Q8TDV0 whole entry, looked up): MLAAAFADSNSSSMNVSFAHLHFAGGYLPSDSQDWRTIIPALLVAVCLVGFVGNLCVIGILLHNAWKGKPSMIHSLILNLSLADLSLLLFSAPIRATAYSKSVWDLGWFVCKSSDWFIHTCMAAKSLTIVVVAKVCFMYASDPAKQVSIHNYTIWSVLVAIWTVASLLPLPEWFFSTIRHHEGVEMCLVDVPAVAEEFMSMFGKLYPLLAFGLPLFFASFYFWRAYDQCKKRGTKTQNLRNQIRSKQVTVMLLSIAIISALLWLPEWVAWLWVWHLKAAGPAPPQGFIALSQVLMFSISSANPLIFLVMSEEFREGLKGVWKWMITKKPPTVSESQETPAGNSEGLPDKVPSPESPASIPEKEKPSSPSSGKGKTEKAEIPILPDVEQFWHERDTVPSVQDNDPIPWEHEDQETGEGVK
# MITF inh – human MITF inhibition, primary screen | O75030 | AlphaScreen MITF homodimerization, bead proximity signal | inhibition, % at 2.6 µM | 650,000 compounds, 0.91% hits; in the data active = inhibition above about 50%
# FBW7 act – activators of human E3 ligase FBW7 | AlphaScreen FBW7–phospho-cyclin E peptide binding, activator screen | normalized activity (activation), % at 26.1 µM | 650,000 compounds, 0.13% hits | AID 1259310; in the data active = normalized activity above about 1.9%;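 also: purified mutant Fbw7 with reduced substrate affinity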
# Numbers stand for hits; 0 = inactive; - = not tested or not shown; ! = not confirmed by another sample.
SMILES,TEAD-YAP block,GPR151 activ,MITF inh,FBW7 act
COc1ccc2sc(N3CCN(C)CC3)nc2c1,37.3,0,0,0
Cc1ccccc1CN1CCN(C(C)C)C(CCO)C1 (centres undefined),0,0,0,0
Cc1[nH]c2c(C(C)C)cccc2c1CCN,91.0,0,0,0
COc1cc(C)c(/C=C/[N+](=O)[O-])cc1C(C)C,36.6,0,0,0
OC1/C(=C/c2cccc(F)c2)N2CCC1CC2 (centres undefined),0,0,0,0
O=C1NC(=O)N(c2ccc(Br)cc2)C(=O)/C1=C/c1ccc(O)c(O)c1,0,0,89.6,0
Cc1cccc(CN2CCN3C(=O)[C@H](CO)N(C)C(=O)[C@H]3C2)n1,0,0,0,0
CCN1CCN(Cc2ccc(Cl)cc2)CC1,0,0,0,0
O=[N+]([O-])c1ccc([As](=O)(O)O)cc1,0,0,0,0
Cc1ccc2cc3c(nc2n1)CCN(CCc1cccs1)C3,0,0,0,0
Cc1ccc(CN2CCN(Cc3ccc4c(c3)OCO4)CC2)cc1,0,0,0,0
CN1C(=O)[C@]23CC4=CC=C[C@H](O)[C@H]4N2C(=O)[C@@]1(CO)SS3,87.9,0,0,0
N#CC(C#N)=NNc1ccc(-c2ccccc2)cc1,43.9,0,0,0
COc1ccc(CN2CCN(Cc3ccccc3)CC2)c(O)c1,0,0,0,0
CNC(=O)Oc1cc([N+](=O)[O-])cc2cccnc12,74.5,0,96.0,0
CC(C)CNC(=O)c1ccc(N2CC3CC(C2)c2cccc(=O)n2C3)c([N+](=O)[O-])c1 (centres undefined),0,0,0,0
O=[N+]([O-])c1cccc(CN2CCN(c3ccccc3)CC2)c1,0,0,0,0
CN(C)CC#CCN1CCCC2(CCOC(C)(C)C2)C1 (centres undefined),0,0,0,0
O=c1[nH]c(=S)[nH]c(O)c1N=Nc1ccc2c(c1)OCCO2,0,0,0,0
Cc1[nH]c2ccccc2c1CCN,0,0,0,2.1
CC1=CC(=O)NP(=O)(Oc2ccc3ccccc3c2)N1 (centres undefined),0,0,0,1.9
Cc1ccc(C=C2C(=O)NC(=S)NC2=O)o1,0,0,66.5,0
Fc1ccc(CN2CCc3nc4ncccc4cc3C2)cc1,0,0,0,0
CC(C)n1ccc(C(=O)Nc2cc3ccccc3oc2=O)n1,62.8,0,0,0
c1ccc(C2=NN(c3ccccc3)N(c3ccccc3)N2)cc1,76.3,0,0,0
SMILES,TEAD-YAP block,GPR151 activ,MITF inh,FBW7 act
CCN1CCN(Cc2cccc(F)c2)CC1,0,0,0,0
N#CC(C#N)=Cc1ccc(O)c(O)c1,0,0,74.1!,0
CN1CCN(Cc2cccc([N+](=O)[O-])c2)CC1,0,0,0,0
CN(C)CP(=O)(Nc1ccccc1)N(C)C (centres undefined),0,0,0,0
CCOc1ccc(-c2nc(CSCC(=O)N3CCC4(CC3)OCCO4)c(C)o2)cc1,53.0,0,0,0
Cn1ncnc2c(=O)n(C)c(=O)nc1-2,98.9,0,0,0
CN(C)C(=S)SSC(=S)N(C)C,34.4,0,0,0
COc1ccc(OC)c(CNCCc2c[nH]c3ccccc23)c1,0,0,64.5,0
CN(C)c1ccc2c(c1)N1Cc3ccccc3C1=NP2(=S)N1CCCCC1 (centres undefined),0,0,0,0
N#CC1=C(N)Oc2c(c(=O)oc3ccccc23)C1c1cccc(F)c1 (centres undefined),0,0,0,0
CCCCC[C@H]1C(=O)O[C@H](C)[C@H](NC(=O)c2cccc(NC=O)c2O)C(=O)O[C@@H](C)[C@@H]1OC(=O)CC(C)C,51.8,0,0,0
CC1CCN(Cc2ccc(NC(=O)CCc3nc(C4=CCN(C)CC4)no3)cc2)CC1,0,0,0,3.9
CN1C(=O)NC(=O)/C(=C/c2ccc(I)o2)C1=O,0,0,63.0,0
Cc1ccccc1CN1CCN(c2ccc(Cl)cc2)CC1,0,0,0,0
CCOc1ccccc1N1Cc2ccccc2C1=N,0,0,0,0
Cc1cncc2cccc(N3CCNCC3)c12,37.6,0,0,0
O=C(COc1ccc(Br)cc1Br)Nc1ccc(Cl)cc1C(=O)c1ccccc1,0,0,0,0
CSc1ccc(CN2CCN(C(=O)COc3ccc(Cl)cc3)CC2)cc1,0,0,0,0
CC(C)[C@@H]1NC(=O)[C@H](C)OC(=O)[C@@H](C(C)C)NC(=O)[C@@H](C(C)C)OC(=O)[C@H](C(C)C)NC(=O)[C@H](C)OC(=O)[C@@H](C(C)C)NC(=O)[C@@H](C(C)C)OC(=O)[C@H](C(C)C)NC(=O)[C@H](C)OC(=O)[C@@H](C(C)C)NC(=O)[C@@H](C(C)C)OC1=O,96.0,0,0,0
CN1CCN(Cc2c(O)ccc3ccccc23)CC1,0,0,0,0
COc1ccc(/C=C/c2cc(O)cc(O)c2)cc1,91.5,0,0,0
CC(C)=CCC[C@]1(C)C=Cc2c(O)c3c(c(CC=C(C)C)c2O1)O[C@]12C(=CC4C[C@@H]1C(C)(C)O[C@@]2(C/C=C(/C)C(=O)O)C4=O)C3=O,75.2,0,0,0
CC1=CC(=C2C(=O)NC(=S)NC2=O)C=C(C(F)(F)F)N1Cc1ccccc1,51.6,0,0,0
CCOc1cccc(/C=C2/C(O)C3CCN2CC3)c1 (centres undefined),0,0,0,0
O=C(Nc1ccc2c(c1)OCCO2)N(Cc1ccco1)C1CCN(Cc2ccccc2)CC1,0,0,0,0
SMILES,TEAD-YAP block,GPR151 activ,MITF inh,FBW7 act
CN1CCN(C(=O)Cc2ccc(NC3=NC4CS(=O)(=O)CC4S3)cc2)CC1 (centres undefined),0,0,0,2.6
Cc1ccc(NC2=NC(C)(C)CS2)c(C)c1,0,0,0,0
COC(=O)c1ccc(Cn2c[n+]([N-][N+](=O)[O-])cn2)cc1,0,0,0,0
CN1/C(=C/C=C/c2oc3ccccc3[n+]2C)Oc2ccccc21 (tested in a mixture with another compound),79.4,0,0,0
COc1ccc2cc(-c3nc4ccccc4[nH]3)c(=N)oc2c1,65.5,0,0,0
COc1ccc(CN2CCN(C(=O)COc3ccccc3)CC2)cc1OC,0,0,0,0
O=c1[nH]c(O)c(N=Nc2ccc3c(c2)OCCO3)c(=O)[nH]1,62.4,0,0,0
Cc1ccc(-c2nc(CSCC(=O)N3CCC4(CC3)OCCO4)c(C)o2)cc1,49.9,0,0,0
O=C1C=C2C(=CCOC2O)O1 (centres undefined),39.4,0,0,0
CCCCCC[C@H]1C(=O)O[C@H](C)[C@H](NC(=O)c2cccc(NC=O)c2O)C(=O)O[C@@H](C)[C@@H]1OC(=O)CC(C)C,49.5,0,0,0
CC[N+](CC)=c1scc(-c2ccc([N+](=O)[O-])cc2)s1,48.1,0,0,0
COc1ccc(C2SCC(=O)Nc3c2c(-c2ccccc2)nn3-c2ccccc2)cc1OC (centres undefined),52.2,0,0,0
